Many of the other results were omitted from the sample, so hits are more common in it than they were.
LASV entry inh – Lassa virus entry inhibition | Lassa virus pseudotype entry inhibition, cell reporter | Potency, µM (series often up to 37.9 µM), actives largely listed as inhibitors | 300,000 compounds, 1.2% hits; calls by dose curve; tested in HEK293 cells; also: nearly all actives have a fitted effect of over 50% in size
CHX counter – counter-screen hit for Shiga toxin inhibitors, cycloheximide; cell reporter, cycloheximide protein synthesis inhibition counterscreen; AID 2314; max response, %; 300,000 compounds, 12% hits; in the data active = max response mostly above about 13%, no sharp cut-off; inactive = mostly below about 14%; also: read at 38.3 µM for the half of the compounds with a filed dose
AMA1-RON2 inh – inhibitors of Plasmodium falciparum AMA1-RON2 interaction; 360,000 compounds, 0.2% hits; AlphaScreen AMA1-biotinylated RON2 peptide binding; AID 720542; Potency, µM (series often up to 58.2 µM), hits mostly inhibitors; active = well fitted inhibition curve with a large enough effect; inconclusive = small, poorly fitted or top-dose-only effect; inactive = no such curve, though single readings can be large or run the other way; also: nearly all actives have a fitted effect of over 45% in size
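AMA1 (3D7) with his tag at 25 nM final met compounds first, then biotinylated RON2 peptide at 25 nM; detection used donor plus acceptor beads, 10 µg/mL apiece, read by AlphaScreen after 30 min at room temperature.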
Shiga toxin inh – Shiga toxin inhibition; Vero cells, Shiga toxin protein synthesis inhibition reporter; inhibition, % at 38.7 µM; 290,000 compounds, 9.2% hits; in the data active = inhibition mostly above about 28%, no sharp cut-off; inactive = mostly below about 43%
MARV entry inh – Marburg virus entry inhibition; Marburg virus pseudotyped entry inhibition, cell reporter; Potency, µM (series often up to 37.8 µM), hits mostly inhibitors; 300,000 compounds, 1.8% hits; AID 540276; calls by dose curve; tested in HEK293 cells
A number is an active result; i = inactive; ? = inconclusive; nt = no result given; + = active, no number; [ ] = remark or other dose.

SMILES	LASV entry inh	CHX counter	AMA1-RON2 inh	Shiga toxin inh	MARV entry inh
Cc1ccc(NC(=O)c2nnn(CC(=O)Nc3ccc4c(c3)OCO4)c2N)cc1C	nt	21	i	i	nt
CCOc1ccc2nc(Cl)c(C3CC(c4ccco4)=NN3S(=O)(=O)c3ccccc3)cc2c1 (stereo not given)	i	i	i	+	?
Cc1cc(C)c(C(=O)CN2C(=O)NC3(CCCCC3)C2=O)cc1C	i	20.9	i	34.3	i
Cc1ccc(-n2cnc(N)c2C(=O)c2cccc([N+](=O)[O-])c2)cc1	?	i	i	i	?
CC(/C=N/NC(=O)Cn1nccc1C)=C\c1ccc(C(C)C)cc1	i	42	i	43	i
O=C(NNC(=O)c1cccs1)c1cccc(F)c1	i	i	i	i	i
NC1=NC(=Nc2cccc(Cl)c2)c2ccccc21	?	i	i	i	?
Nc1c(Cl)ncnc1NCCO	nt	i	i	i	nt
Cc1ccc(-c2nc3ccc(C)cn3c2CC2CCCCC2)cc1	nt	nt	i	nt	nt
COCCNC(=O)C1(C)CCCN(C(=O)c2ccc3snnc3c2)C1 (stereo not given)	nt	nt	i	nt	nt
CC(C)CC(=O)Nc1ccc(-c2cn3ccsc3n2)cc1	i	18.5	i	32.6	i
COc1ccc(OC)c(/C=N/NC(=O)CCN2CCN(C(c3ccccc3)c3ccccc3)CC2)c1	?	i	i[2.32 µM]	i	10µM
Cc1ccc2nc(SC(C)C(=O)N3CCCC3)[nH]c2c1 (stereo not given)	i	25.2	i	57.1	i
CCn1c(N2CCN(C(=S)NCCc3ccccc3)CC2)nc2ccccc21	i	i	i	i	?
C/C(NC(=O)c1cccs1)=C1\C(=O)C[C@@H]2[C@H]1C2(C)C	i	14.9	i	i	i
Brc1ccccc1-c1ccccc1	nt	nt	i	nt	nt
COc1cccc(C(=O)Nc2nnc(Cc3ccc(OC)c(OC)c3)s2)c1	i	i	i	i	i
C(=N\NCc1ccccc1)/c1ccc2ncccc2c1	nt	38	i	79	nt
COc1ccc(CCNC(=O)Cn2cnc3c(cnn3C(C)(C)C)c2=O)cc1OC	i	i	i	i	i
CCN(CC)CCn1c(NCc2ccccn2)nc2ccccc21	i	i	?	i	i
CCN(CCO)CCCC(C)Nc1ccnc2cc(Cl)ccc12 (stereo not given)	nt	i	nt	i	nt
CCn1c(SCc2cccc(F)c2)nnc1-c1ccncc1	nt	i	i	i	nt
NC(=S)N/N=C/c1ccc(-c2ccccc2)o1	nt	24	i	36	nt
COc1ccccc1-c1nc(C#N)c(NCCCn2ccnc2)o1	i	i	i	i	i
COc1ccccc1NC(CC(=O)c1ccccc1)C(=O)OCC(=O)c1ccc(C)cc1 (stereo not given)	i	32.6	i	73.0	i
SMILES	LASV entry inh	CHX counter	AMA1-RON2 inh	Shiga toxin inh	MARV entry inh
COc1ccc(-c2oc3c(c2C(=O)OCCO)C(OCCO)CCC3)cc1 (stereo not given)	nt	nt	i	nt	nt
Brc1ccc(-c2noc3c2-c2nc(-c4ccccc4)sc2CC3)cc1	nt	nt	i	nt	nt
COc1ccc(/C(C)=N/Nc2nc(C)cc(-c3ccccc3)n2)cc1	?	nt	i	nt	2.51µM
O=C(Nc1ccc(F)c(Cl)c1)c1ccc2c(=O)n3c(nc2c1)CCCCC3	?	52	i	54	?
CCOC(=O)c1nc(-c2ccccc2)sc1C(C)=O	i	20	i	i	i
Cc1ccc(C(=O)Nc2ccc(N3CCCC3)cc2)cc1	i	26	i	69	i
Cc1ccc(NC(=O)Cn2ncn3c(cc4ccccc43)c2=O)cc1C	nt	nt	nt	nt	13µM
COc1ccc(CCNC(=O)Cn2cc(S(=O)(=O)Cc3ccc(F)cc3)c3ccccc32)cc1OC	i	nt	nt	nt	nt
COc1ccc(/C=C2\COc3ccccc3C2=O)c(OC)c1	i	43	i	71	?
N#CC(C#N)=NNc1ccc(-n2ccc(C(F)(F)F)n2)cc1	?	16	i	i	3.2µM
Cc1cc(C(=O)N/N=C/c2cc(Br)ccc2OC(=O)c2ccccc2Cl)n[nH]1	10µM	i	i	i	10µM
CC(=O)N[C@H]1CSSC[C@@H](C(=O)N2CCC[C@H]2C(=O)N2CCC[C@H]2C(=O)N[C@@H](CCCCN)C(=O)N[C@@H](CC(=O)O)C(N)=O)NC(=O)CNC(=O)[C@H](Cc2c[nH]c3ccccc23)NC(=O)[C@H](CCCNC(=N)N)NC(=O)[C@@H](Cc2ccc3ccccc3c2)NC(=O)[C@H](Cc2cnc[nH]2)NC(=O)[C@H](CCC(=O)O)NC1=O	nt	i	nt	i	nt
CC(=O)NCCc1ccc(O)c(O)c1	nt	nt	nt	nt	i
O=C(CCc1ccc(S(=O)(=O)NCCc2ccccc2)cc1)Nc1ccc2c(c1)OCO2	i	i	i	i	i
CC(/C=N/NC(=O)c1ccc2nc(C)[nH]c2c1)=C\c1ccccc1	i	i	i	i	i
Oc1ccc(Br)cc1-c1ccnn1-c1ccccc1	i	i	i	i	8.91µM
CSc1nc(-c2ccco2)nn1S(=O)(=O)c1ccc(C)cc1	i	i	i	i	i
CCCN(CCC)c1ccc(/C=C/c2ccc3cc(OCC)ccc3n2)cc1	nt	34	i	71	nt
Cc1ccccc1Cn1c(=O)n(CCCC(=O)NCc2ccco2)c(=O)c2ccccc21	i	14	i	i	i
Cc1csc2nc(COC(=O)CNC(=O)c3ccc(F)cc3)cc(=O)n12	i	nt	nt	nt	nt
O=C1C=C(O)c2cccc(O)c2C1=O	nt	i	i	i	nt
COc1ccc(Nc2nc(N)nc(CSc3nccn3C)n2)cc1	nt	35.9	i	73.2	nt
Cc1ccc(CNc2ccc(N3CCOCC3)cc2)cc1	i	21.4	i	51.6	?
COc1ccc(-n2ncc3c(NCC(C)C)ncnc32)cc1	?	i	i	i	?
Cc1csc(NC(=O)c2ccc3nc[nH]c3c2)n1	?	52	i	i	?
SMILES	LASV entry inh	CHX counter	AMA1-RON2 inh	Shiga toxin inh	MARV entry inh
COc1ccc(S(=O)(=O)CC(=O)c2cc(C)c(O)c(C)c2)cc1	nt	i	i	i	nt
Cc1cc2cc(CNC(=O)Nc3ccccc3)ccc2[nH]1	i	28	i	95	i
CC(C)c1nc2scc(-c3ccc(Cl)cc3)c2c(=O)n1N	nt	37.6	i	73.4	nt
CC(=O)Cc1nsc(NC(=O)c2ccc(COc3ccccc3C)o2)n1	i	i	i	i	i
Cc1ccc(OCCOc2ccc(Br)cc2)c([N+](=O)[O-])n1	?	71.8	i[11.6 µM]	154.3	i
O=C(Nc1ccccc1)OCc1cnc(Cl)s1	i	i	i	i	i
O=c1c2ccccc2nc(COc2ccccc2)n1/N=C/c1cn[nH]c1-c1ccccc1	?	i	i	44	?
CCOC(=O)c1c(C)[nH]c(C)c1S(=O)(=O)N(C)CC(=O)Nc1ccc(C)c(F)c1	i	nt	nt	nt	nt
O=[N+]([O-])c1cccnc1NCCc1ccccc1	?	37	i	67	?
CCOc1ccc(-n2c(C)nc3cc(C(=O)NCC4CCCO4)ccc32)cc1 (stereo not given)	5µM	i	i	i	?
Cc1ccc(NC(=O)CNCc2cccs2)c(Br)c1	nt	35	i	67	nt
CC(C)Cc1ccc(/C=C/C(=O)N2CCCCC2)cc1	?	43.5	i	67.4	?
CN1C2CCC1/C(=C\c1ccc(F)cc1)C(=O)/C2=C/c1ccc(F)cc1	i	i	i	i	?
CC(=NNC(=O)c1ccccc1N)c1ccccc1O	nt	nt	i	nt	nt
COc1ccc(CN2C(=O)CN(S(C)(=O)=O)CC2(C)C(=O)Nc2ccc3c(c2)OCCO3)cc1OC (stereo not given)	nt	nt	i	nt	nt
COCCn1c(C)cc(O)c(C(c2cccc(F)c2)N2CCN(c3ccccc3)CC2)c1=O (stereo not given)	i	nt	nt	nt	nt
